High-throughput results from PubChem BioAssay.
FLuc modulator: qHTS profiling assay for firefly luciferase inhibitor/activator using purifed enzyme and Km concentrations of substrates (counterscreen for miR-21 project). Luciferin 4-monooxygenase (Photinus pyralis), P08659. purified FLuc, Km substrates, luminescence inhibition. Potency, µM (highest dose often 57.5 µM), for the others: at the highest dose activity change, negative = inhibition, hits mostly inhibitors. 360,000 compounds, 6.9% hits. AID 588342, 2011;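 note: plate controls were vehicle for no effect and reference inhibitor for full effect; nearly all actives have a fitted effect of over 55% in size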
Target sequence (P08659 whole entry, looked up): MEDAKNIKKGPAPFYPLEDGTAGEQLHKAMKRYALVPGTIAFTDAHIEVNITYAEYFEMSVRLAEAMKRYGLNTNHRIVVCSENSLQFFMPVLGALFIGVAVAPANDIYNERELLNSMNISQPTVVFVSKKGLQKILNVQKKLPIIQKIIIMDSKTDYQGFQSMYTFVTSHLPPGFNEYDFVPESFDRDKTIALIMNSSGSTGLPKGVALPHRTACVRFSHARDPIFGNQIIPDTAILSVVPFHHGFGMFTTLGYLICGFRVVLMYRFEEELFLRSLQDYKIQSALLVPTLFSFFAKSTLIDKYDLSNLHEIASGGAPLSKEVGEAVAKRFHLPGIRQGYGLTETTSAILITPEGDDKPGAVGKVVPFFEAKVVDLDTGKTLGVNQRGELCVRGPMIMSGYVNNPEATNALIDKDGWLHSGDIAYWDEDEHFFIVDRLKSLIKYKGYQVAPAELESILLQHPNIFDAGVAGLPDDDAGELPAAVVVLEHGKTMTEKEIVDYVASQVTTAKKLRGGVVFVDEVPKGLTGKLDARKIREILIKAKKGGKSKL
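Purified P. pyralis luciferase (10nM final) with 10uM D-luciferin and 10uM ATP (Km levels) in 50mM Tris acetate pH 7.5, 10mM Mg acetate, 0.01% Tween-20, 0.05% BSA; qHTS 6-point titration, ~60 µM downward; luminescence read.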
p53 reactivation: qHTS assay for re-activators of p53 using a Luc reporter; H1299 p53-A138V BP100-luciferase reporter, luminescence, 24 h; Potency, µM (doses to about 92.2 µM), inactives show at the highest dose activity change, positive = activation, actives largely listed as activators; 320,000 compounds, 0.063% hits; note: % of control where 0% means no effect; nearly all actives have a fitted effect of over 45% in size
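H1299 (p53-null), stable ts p53-A138V + BP100-Luc; 1000 cells/well, Opti-MEM/10% FBS; cpd 4 pt, 1:5; 24 h, 37 deg C, 5% CO2; detection reagent 10 min RT; luminescence.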
Rab9 promoter act: qHTS Assay for Rab9 Promoter Activators; Huh7 Rab9 promoter-luciferase reporter, luminescence, 24 h; Potency, µM (titrated, usually from 9.22 µM), for inactives: top-dose activation, negative = inhibition, actives largely listed as activators; 320,000 compounds, 2.8% hits; AID 485297, 2010; note: % of control where 0% means no effect; nearly all actives have a fitted effect of over 60% in size
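Measured in stably transfected Huh7 cells bearing a Rab9 promoter–luciferase construct: 24 h compound treatment at 37 °C, followed by luminescence detection.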
NPC1 prom act: qHTS Assay for NPC1 Promoter Activators. Huh7 NPC1 promoter luciferase reporter, 24 h. Potency, µM (series often up to 9.22 µM), inactives show at the highest dose activation, hits mostly activators. 320,000 compounds, 2.4% hits. AID 485313, 2010; note: % of control where 0% means no effect; nearly all actives have a fitted effect of over 60% in size
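Quantitative HTS used a cell-based reporter: Huh7 cells stably bearing the NPC1 promoter upstream of luciferase were treated with compounds for 24 h, and promoter activation was read as luminescence.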
ELG1 genotox: qHTS screen for small molecules that induce genotoxicity in human embryonic kidney (HEK293T) cells expressing luciferase-tagged ELG1 | HEK293T ELG1-luciferase reporter, luminescence, 16 h | Potency, µM (titrated, usually from 46 µM), without a hit: at the highest dose activity change, positive = activation, usual class: activators | 330,000 compounds, 1.3% hits | AID 504466, 2011; note: % of control where 0% means no effect; nearly all actives have a fitted effect of over 60% in size
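Quantitative HTS format in 1536-well plates. HEK293T ELG1-luciferase reporter cells receive test compound and are incubated 16 hr at 37 °C, 5% CO2; ONE-Glo added, 30 min room temperature, then luminescence read.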
SMN2 splice enh: qHTS Assay for Enhancers of SMN2 Splice Variant Expression; Potency, µM (series often up to 46.1 µM), for inactives: at the top dose activity change, positive = activation, actives largely listed as activators; AID 1458, 2008; 210,000 compounds, 2.8% hits; HEK293 SMN2-luciferase splicing reporter, luminescence, 30-36 h; note: % of control where 0% means no effect; nearly all actives have a fitted effect of over 55% in size
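HEK293 cells carry an SMN2 minigene-luciferase reporter in which exon 7 inclusion puts luciferase in frame. Cells were seeded at 2000 cells/well, attached for 10-12 hours, then exposed to compounds for 30-36 hours at 37C before ONE-Glo luminescence.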
* marks the source's active call; other numbers are inactive results; ? = inconclusive; . = no result given; [ ] = remark or other dose. Most compounds without a hit are left out; they make up all but 7.4% or so of the library. Calls come from the whole dose curve; as a rule, active = well fitted curve in the direction sought with a large enough effect; inconclusive = small, poorly fitted or top-dose-only effect, or another doubt; inactive = no such curve, though single readings can be large; an effect the other way counts as inactive or inconclusive. Potency is the fitted concentration of half-maximal effect.

SMILES | FLuc modulator | p53 reactivation | Rab9 promoter act | NPC1 prom act | ELG1 genotox | SMN2 splice enh
CCc1ccc(-c2cn3nc(CC)sc3n2)cc1 | 0.601µM* | . | . | . | . | 27.0%
CC(=O)Cc1nsc(Nc2cccc(C)c2)n1 | -10.9% | 22.6% | 18.1% | 18.9% | 14.7% | 8.8%
COc1ccc(C(=O)NCCc2nnc(SCC(=O)Nc3ccccc3F)n2C)cc1 | ? | 1.0% | 8.4% | 7.5% | 7.8% | 29.9%
O=c1[nH]c(CSc2ccccn2)nc2c1oc1ccccc12 | 2.69µM* | 2.3% | 0.794µM* | 3.55µM* | ? | 1µM*
Cc1cccc(C(=O)Nc2ccc(C(=O)/C=C/c3cccnc3)cc2)c1 | -6.9% | -14.9% | 16.6% | 13.2% | ? | 25.6%
O=C(NCCN1CCOCC1)c1noc2c1CCc1ccccc1-2 | ? | ? | 2µM* | ? | 16.4µM* | 10µM*
Cc1ccc(C(=O)c2cn(CC(=O)Nc3ccc(C)cc3Cl)c3nc(C)ccc3c2=O)cc1 | -3.2% | . | . | . | . | .
Cc1ccccc1S(=O)Cc1ccc(C(=O)N2CCN(c3cccc(C)c3C)CC2)o1 (stereo not given) | -9.9% | . | . | . | . | .
CCCc1nnc(SCC(=O)NC2CC2)n1C | -1.7% | 0.2% | 0.0% | -3.6% | 3.4% | .
CCC(=O)N/C(N)=N/c1nc(C)c2cc(OC)ccc2n1 | 10.7µM* | 37.1% | 22.9% | -0.9% | 10.3µM* | ?
CC(C)Nc1ccc(-c2nc(-c3ccco3)no2)cc1[N+](=O)[O-] | -0.5% | . | . | . | . | .
O=C(CNC(=O)c1ccccc1)Nc1ccsc1C(=O)O | -8.0% | -0.4% | -1.1% | -4.0% | 0.0% | .
O=C(O)[C@H](C1NCCS1)N1Cc2ccccc2C1 (stereo not given in full) | . | . | . | . | . | -7.3%[9.22 µM]
CCc1ccc(-c2csc(NC(=O)Oc3ccccc3)n2)cc1 | 6.01µM* | 14.1µM* | ? | ? | ? | .
Cc1ccc(C(=O)Nc2ccc(N3CCN(C)CC3)cc2)cc1 | 19µM* | 13.3% | 2.51µM* | 2.24µM* | ? | .
CN(C)c1ccc(/C=C2\N=C(C(C)(C)C)OC2=O)cc1 | 1.51µM* | 16.7% | -3.7% | 1.1% | -0.5% | .
CC1CCC(NC(=O)CCNC(=O)c2ccc(Br)cc2)CC1 (stereo not given) | ? | ? | 2.51µM* | 4.47µM* | ? | .
COc1ccc(C(=O)NCCn2cc(SCC(=O)Nc3ccc4c(c3)OCCO4)c3ccccc32)cc1OC | ? | . | . | . | . | -2.7%
CC(=O)c1ccc(NC(=O)c2onc(C)c2Cl)cc1 | ? | 15.9% | 0.631µM* | 1.41µM* | ? | .
Cc1ccc(NC(=O)C2C(=O)N(C)c3ccccc32)cc1 (stereo not given) | 4.78µM* | ? | 25.5% | 17.8% | 8.7% | ?
Cc1sc2c(c1C)C(=O)NC(c1cccc(O)c1)N2 (stereo not given) | 15.1µM* | ? | 8.3% | -0.2% | 3.2% | ?
CCCN(Cc1ccc(C)cc1)C(=O)c1ccc(CNS(=O)(=O)c2ccc(C(C)=O)cc2)cc1 | 21.3µM* | ? | ? | ? | 0.7% | .
COc1ccc(/C=N/NC(=O)c2ccc(C)nc2)cc1O | -18.2% | -1.5% | -1.9% | 6.8% | -2.3% | .
Cc1ccccc1OCC(=O)NNC(=O)c1ccoc1C | -3.2% | ? | 0.8% | -2.9% | 3.8% | .
C=CCNc1nc2c(c(=O)n(C)c(=O)n2C)n1Cc1ccc(F)cc1 | 0.3% | -11.5% | -28.0% | -10.9% | 20.6µM* | -86.3%
SMILES | FLuc modulator | p53 reactivation | Rab9 promoter act | NPC1 prom act | ELG1 genotox | SMN2 splice enh
COc1ccccc1NC(=O)COc1ccccc1C(=O)c1cnn(-c2ccccc2)c1 | 10.7µM* | ? | 17.4% | 18.5% | ? | ?
C/C(=N\NC(=O)c1c(Br)c(C)nn1C)c1cccc(NC(=O)C2CCC2)c1 | 19µM* | 2.4% | -1.3% | -0.2% | -0.2% | 6.1%
Cn1cccc1C(=O)NC(=O)COC(=O)CC12CC3CC(CC(C3)C1)C2 | 16.9µM* | 24.7% | -3.8% | 1.0% | 5.8% | -7.4%
O=C(NNC1=NS(=O)(=O)c2ccccc21)c1cccc([N+](=O)[O-])c1 | 12µM* | 0.0% | 2.6% | 13.8% | 1.5% | .
O=C(CCC(=O)N1CCN(Cc2ccccc2)CC1)Nc1nnc(C2CCCCC2)s1 | -1.3% | -4.1% | -1.2% | -2.0% | -5.5% | .
CCN1CCN(Cc2ccc(NC(=O)c3cc(NC(=O)N4CCNC4=O)cc(OC)c3)cc2C(F)(F)F)CC1 | -11.8% | 0.1% | -4.1% | 0.3% | -18.7% | .
CC1CCN(CCCn2c(=S)[nH]c3c(sc4ccccc43)c2=O)CC1 | 15.1µM* | -4.4% | 17.7% | 2.0% | -0.6% | 27.7%
Nc1ccc(C(=O)Nc2cccc(N)c2)cc1 | 21.3µM* | 7.7% | ? | ? | 16.7% | .
Cc1cc2cc3c(cc2nc1SCc1ccccn1)OCCO3 | ? | -3.6% | ? | -4.4% | 9.6% | -11.5%[1.84 µM]
COc1ccc([N+](=O)[O-])cc1NC(=S)NC(C)=O | 0.8% | 0.6% | -3.4% | 0.0% | -0.3% | 1.2%
CN1C2CCCC1CC(NC(=O)c1nn(C)c3ccccc13)C2 (stereo not given) | . | . | 3.8%[46.1 µM] | 4.3%[46.1 µM] | . | .
COc1ccc(/C=C/C(=O)c2cc(O)ccc2O)cc1 | . | . | . | . | . | -74.9%
CCOc1ccc(N=C/C=C/c2ccccc2)c(O)c1 | 8.49µM* | ? | ? | ? | ? | .
N#C/C(=N\Nc1ccc(S(=O)(=O)N2CCCCCC2)cc1)C(N)=S | ? | 7.3% | 0.2% | -1.6% | -16.8% | -23.0%
Cc1cc(OCC(=O)Nc2nc3c(s2)CCCC3)cc(C)c1Cl | -10.1% | . | . | . | . | .
Cc1cc2c(cc1NS(=O)(=O)c1ccc(F)cc1)n(C)c(=O)c(=O)n2C | -2.1% | . | . | . | . | .
Cc1ccc(NC(=O)Nc2ccc(F)cc2)nc1 | 10.7µM* | ? | 3.98µM* | ? | 8.0% | 25.1µM*
Cc1ccc(NC(=O)C(=O)NCc2ccc(/C=N/NC(=O)c3c(C)nc4ccccn34)o2)cc1 | 1.69µM* | ? | -2.3% | -1.8% | 1.9% | ?
OCCN(/C=N/c1nc(-c2ccc(Br)cc2)cs1)CCO | 19µM* | 20.9% | ? | ? | 20.6µM* | 13.6%
CCCc1sc(N/N=C/c2ccccn2)nc1-c1ccc(F)cc1 | -15.9% | ? | -31.7% | -36.1% | ? | -73.7%
C/C(=N\NC(=O)c1ccc(CSc2nncn2C)cc1)c1cccs1 | 23.9µM* | -2.2% | 3.55µM* | ? | ? | 12.6µM*
Cc1c(CC(=O)NCCC(=O)O)c(=O)oc2cc3occ(-c4ccccc4)c3cc12 | 15.1µM* | 3.0% | 7.0% | -2.0% | 1.5% | .
N#C/C(=C/c1ccc(-c2cc(C(=O)O)cc(C(=O)O)c2)o1)c1nc2ccccc2s1 | 2.13µM* | 3.1% | -3.5% | -1.6% | -3.4% | 12.9%
